Bioassay records as filed in PubChem.
Rows were chosen to be rich in hits. Some 2.4% of all compounds tested hit in one or more screens of this group.
TRHR agonist = TRH receptor (human) agonism; TRHR cells, calcium flux fluo-8, FDSS agonist mode; activation, % at 2 µM; AID 493084; actives 0.18% (n = 360,000); in the data active = activation above about 30%; note: 0% is about no effect
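Fluo-8-loaded TRHR cells; 10 s baseline, compound added, kinetic Ca2+ fluorescence read 1/s, agonist mode.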
TRHR enhancer = allosteric enhancers of human TRH receptor; enhancement, % at 2 µM; P34981; TRHR cells, fluo-8 calcium fluorescence, EC20 TRH enhancement; actives 0.66% (n = 360,000); in the data active = enhancement above about 30%; note: 0% is about no effect
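Enhancer read-out: after compound pinning and an initial kinetic agonist-mode read, an EC20 of TRH (10 nM final) was injected and fluo-8 calcium signal (Ex 480/Em 530) followed at 1 s/cycle for 100 cycles in TRHR-expressing cells.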
HEK293 tox = cytotoxic in the GLP-1 receptor inverse agonist counter-screen; AID 624418; actives 0.13% (n = 410,000); Potency, µM (doses to about 38.3 µM), for the others: top-dose activity change, negative = inhibition, actives largely listed as inhibitors; HEK293 cAMP-luciferase reporter cells, luminescence, 24 h;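 note: loss of luciferase light is scored as toxicity; potency is the fitted concentration of half-maximal effect; % is set by controls: 0 for no effect and ±100 for the full control effect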
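A 23 nL compound transfer followed 12 hours of cell culture at 37 deg C; exposure then lasted 24 hr. Luciferase assay detection reagent was dispensed and plates read for luminescence after a 12 min room-temperature wait.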
GLP1R inv ag = inverse agonists of human GLP-1 receptor. P43220. HEK293 GLP-1R CRE-luciferase, luminescence, 24 h; GLP-1R form is constitutively active. Potency, µM (highest dose often 38.3 µM), inactives show at the top dose activity change, negative = inhibition, usual class: inhibitors. actives 1.6% (n = 410,000); note: potency is the fitted concentration of half-maximal effect; % is set by controls: 0 for no effect and ±100 for the full control effect; nearly all actives have a fitted effect of over 55% in size
Target sequence (P43220 whole entry, looked up): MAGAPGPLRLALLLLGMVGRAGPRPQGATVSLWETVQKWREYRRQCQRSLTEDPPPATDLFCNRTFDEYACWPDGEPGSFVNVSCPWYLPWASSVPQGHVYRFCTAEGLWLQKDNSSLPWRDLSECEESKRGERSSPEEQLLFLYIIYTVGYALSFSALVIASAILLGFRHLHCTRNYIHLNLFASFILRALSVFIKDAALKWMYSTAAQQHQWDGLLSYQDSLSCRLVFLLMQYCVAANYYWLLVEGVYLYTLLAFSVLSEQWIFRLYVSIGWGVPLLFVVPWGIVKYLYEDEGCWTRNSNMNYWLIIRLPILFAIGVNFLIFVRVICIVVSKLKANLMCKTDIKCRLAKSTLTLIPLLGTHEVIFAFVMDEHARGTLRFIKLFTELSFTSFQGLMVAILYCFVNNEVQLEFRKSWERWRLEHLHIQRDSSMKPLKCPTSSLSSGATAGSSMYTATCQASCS
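Cells are plated, allowed 12 hours at 37 deg C, then treated with compounds for 24 hr before luciferase detection reagent is added and luminescence is read after 12 min at room temperature. The HEK293 line carries constitutively active GLP-1R with a cAMP-responsive reporter.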
PTHR1 ag = activates the human parathyroid hormone receptor PTHR1. actives 0.075% (n = 410,000). Potency, µM (highest dose often 115 µM), inactives show top-dose activation, usual class: activators. Q03431. HEK293 GP2 PTHR1 cells, GloSensor cAMP luminescence, 1 h. AID 743266; note: potency is the fitted concentration of half-maximal effect; nearly all actives have a fitted effect of over 55% in size
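HEK-293-derived GP2 cells expressing PTHR1 and a GloSensor cAMP reporter, 3,000/well, plated overnight, given luciferin plus IBMX (each 0.5 mM as added) for 1 h at 37 °C, then compound for 1 h at 37 °C. Luminescence was read after 15 min at room temperature.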
GLP-1R agonist = agonists of human GLP-1 receptor | P43220 | HEK293 GLP-1R CRE-luciferase, luminescence, 4-6 h; cells express a hypersensitive GLP-1R form | Potency, µM (titrated, usually from 45.6 µM), for the others: at the top dose activation, usual class: activators | actives 0.007% (n = 380,000) | AID 624172; note: potency is the fitted concentration of half-maximal effect; % of control where 0% means no effect
Active calls of the source: *; i = inactive; ? = inconclusive; . = no result shown; [ ] = dose if it differs, or a comment. Unless noted, calls come from the whole dose curve; as a rule, active = well fitted curve in the direction sought with a large enough effect; inconclusive = small, poorly fitted or top-dose-only effect, or another doubt; inactive = no such curve, though single readings can be large; an effect the other way counts as inactive or inconclusive.

SMILES | TRHR agonist | TRHR enhancer | HEK293 tox | GLP1R inv ag | PTHR1 ag | GLP-1R agonist
O=[N+]([O-])c1cc(C(F)(F)F)ccc1NCCc1c[nH]c2ccccc12 | 0 | 3 | 10µM* | ? | -1% | -6%
CCc1cc(CNC(=O)c2ccc(OC3CCN(CCc4ccccc4)CC3)cc2)on1 | 0 | 1 | -29% | ? | i | -5%
N#C/C(=C/c1ccc(-c2ccccc2)o1)c1nc(-c2cccs2)cs1 | 68* | 0 | 69% | 29% | -32% | -7%
N#Cc1ccccc1NC(=S)NC(=O)C1CCC1 | 0 | 0 | -8% | 24% | i | -2%
Cc1ccc(C)c(OCC(=O)NNC(=O)c2ccc(=O)[nH]c2)c1 | 0 | 9 | 6% | -15% | -25% | 2%
Cc1ccc(C)c(S(=O)(=O)c2cn(C)c3cc(N4CCCCC4C)c(F)cc3c2=O)c1 (stereo not given) | 0 | 37* | -17% | ? | i | .
COc1ccc(C=O)cc1CN1CCCN(Cc2ccc(Cl)cc2)S1(=O)=O | 1 | -7 | 1% | 7.1µM* | 0% | 18%
COc1ccc2[nH]c(=O)cc(C(=O)O)c2c1 | 0 | 14 | 11% | 2% | -18% | -1%
COc1ccc(-n2nc3ccc(NC(=O)c4cccc(OCCC(C)C)c4)cc3n2)cc1 | 2 | 36* | -3% | ? | -51% | .
CCc1ccccc1NC(=O)Cn1c(=O)n(Cc2ccc(OC)cc2)c(=O)c2oc3ccccc3c21 | -1 | 35* | 6% | 13% | -3% | .
Cc1ccnc(NS(=O)(=O)c2ccc(NC(=O)CCOc3ccccc3)cc2)n1 | 0 | 6 | 20% | 15% | -9% | -6%
Cc1ccc(NC2=C(N3CCOCC3)C(=O)c3ccccc3C2=O)cc1 | -1 | 3 | 10µM* | -13% | -96% | 13%
Cc1cccc(N2C(=O)c3cccc4c(N)ccc(c34)C2=O)c1 | 132* | 3 | i | -2% | i | 18%
N#C/C(=C/c1ccc(-c2ccc(S(N)(=O)=O)cc2)o1)C(=O)Nc1ccccc1 | 1 | -6 | 17% | 0% | i | 1%
O=C(/C=C/C(Cl)(Cl)Cl)Nc1ccc(Cl)cc1 | . | . | ? | ? | -28% | -10%
COc1ccc(-n2c(C)cc(C(=O)Cn3c(NCCO)nc4ccccc43)c2C)cc1 | 0 | -1 | -30% | 10µM* | i | 7%
CC(C)(C)c1ccc(C(=O)N2CCCC2c2cccs2)cc1 (stereo not given) | 0 | 1 | 13% | 11µM* | -94% | 5%
C#CCN(C[C@@H]1[C@@H](OC(=O)NC2CCCC2)[C@@H](OC(=O)NC2CCCC2)Cn2c(=O)ccc(=O)n21)S(=O)(=O)c1ccc(C)cc1 | . | . | ? | ? | -93% | -16%
CC1(C)C2CCC1(C)C(Nc1ccccc1)C2 (stereo not given) | 0 | 1 | -6% | -18% | -28% | -3%
Cc1onc(-c2ccccc2)c1C(=O)OCC(=O)Nc1cccc(Cl)c1 | 2 | -6 | -5% | ? | -46% | -4%
CN1CCN(C(c2cccc(Br)c2)c2sc3nc(-c4ccco4)nn3c2O)CC1 (stereo not given) | 0 | -2 | -15% | 17% | 1% | .
COc1ccc(/C=C/c2ccc3cccc(O)c3n2)c(OC)c1OC | 1 | 3 | -21% | 2.5µM* | -26% | -4%
COc1ccccc1NC(=O)CCN1C(=O)C2CC=CCC2C1=O (stereo not given) | 0 | 35* | 2% | 28% | -22% | -2%
Cc1cccc(C(=O)NC(=S)NNC(=O)c2cccs2)c1 | 42* | -10 | -4% | 15% | -23% | -1%
O=C(Cn1c(=O)oc2cc(S(=O)(=O)N3CCCC3)ccc21)Nc1ccc(OC(F)(F)F)cc1 | 0 | -1 | 7% | 5% | -14% | .
SMILES | TRHR agonist | TRHR enhancer | HEK293 tox | GLP1R inv ag | PTHR1 ag | GLP-1R agonist
Cc1ccc(C)c(N(CC(=O)NCc2ccccc2)C(=O)c2csnn2)c1 | 1 | -2 | -8% | -14% | i | 8%
O=C(O)c1ccc(N/N=C/c2c[nH]c3ccccc23)cc1 | 0 | -2 | 0% | 5.6µM* | -31% | -12%
N/C(=N\OC(=O)c1ccncc1)c1cccc([N+](=O)[O-])c1 | -1 | 32* | -9% | 15% | -35% | 3%
COc1cccc(-c2c(C(=O)N/N=C/c3ccc(C)s3)nnn2-c2nonc2N)c1 | 0 | 8 | -25% | ? | -3% | -6%
O=C(Nc1ccc([N+](=O)[O-])cc1)C(c1ccccc1)c1ccccc1 | . | . | -18% | 2.2µM* | -24% | -2%
CCCCCCC(C)OC(=O)Nc1cccc2ccccc12 (stereo not given) | -1 | -4 | 21% | 8.9µM* | i | 9%
CCc1nc2ccc(C(=O)N3CCN(C(=O)c4ccco4)CC3)cn2c1N(C)C(=O)Nc1ccccc1OC | . | . | 1% | 2% | i | 0%
CCOc1ccccc1C(=O)NC1CC2CCCC(C1)N2Cc1nnnn1Cc1ccco1 (stereo not given) | -2 | 0 | -4% | ? | i | 7%
COc1ccc(/C=C2\CCCc3c2nc2ccccc2c3C(=O)O)cc1OC | 214* | 16 | . | . | . | .
Cc1ccc(/C=C/c2onc(C)c2S(=O)(=O)N2CCC(C(=O)N3CCN(C)CC3)CC2)cc1 | 1 | -1 | -31% | 6.3µM* | -20% | 6%
CCCNC(=O)NC(=O)CSc1nnc(-c2c[nH]c3ccccc23)o1 | 0 | 7 | -11% | -7% | -11% | 0%
CC(C)(CCO)Nc1ncnc2onc(-c3ccc(F)cc3)c12 | -1 | -6 | -14% | -5% | i | 20%
CCc1ccc(/C=C2\SC(=S)N(CCCC(=O)N3CCN(C)CC3)C2=O)cc1 | . | . | ? | 10µM* | i | 2%
COc1cc(C2C(C#N)=C(N)N(Nc3ccccc3)C3=C2C(=O)CC(C)(C)C3)ccc1OCc1ccccc1 (stereo not given) | 0 | -1 | 14% | 3.2µM* | -18%[57.5 µM] | -14%
CCOc1ccc(Br)cc1C(=O)Nc1ccc(C(=O)NCC(C)C)cc1 | -1 | 2 | 7% | 36% | i | 2%
S=C(NCc1ccccc1Cl)Nc1ccccc1Cl | 0 | -1 | -2% | ? | -7% | 18%
COc1cc2nc(N3CCN(c4cc(C)ccc4C)CC3)nc(N)c2cc1OC | -1 | -2 | ? | 5µM* | -1% | -8%
Cc1ccc(-c2noc(CN(C(=O)CCCN3C(=O)c4ccccc4C3=O)C(C)C)n2)cc1 | . | . | 4% | ? | -11% | -4%
